14 molecules from paper PMC12136788 can be followed below.

B1: chr21:44329077:44329078:+_ENSG00000160194_ENST00000354250|hu_hu|motif|central (ssRNA)
RNA: GGGAGUUCUACAGUCCGACGAUCCUCCCGGCCUGAGGAGGGCUGAGGCAUCCUGAAUUUUGAGAGUUCGAGGUUGAGGUCGGAGAAGGUGUACGUGCUGUAGUCAUGAUGCUGCAGGUUCUUGUAGGUAGUGUUGUCAAACGGCAACAGAGGAUUGAGCAUCA
B2: chr2:115689366:115689367:-_ENSMUSG00000027210_ENSMUST00000074285|mus_mus|FALSE|FALSE (ssRNA)
RNA: GGGAGUUCUACAGUCCGACGAUCUCUUUGAAGAACAGUCCCCCAAAAUCAUAAUAAGAAUUGGCUUAUGAAGCACAAACUAUAAAGAUCUGUUUGAAACUAAAGGACACAUGGACGGGGGGAACAAAGGCCGGGCAUGAAAACCAACAGAGGAUUGAGCAUCA
B3: chr5:116097646:116097647:+_ENSMUSG00000029518_ENSMUST00000031492|mus_mus|FALSE|FALSE (ssRNA)
RNA: GGGAGUUCUACAGUCCGACGAUCUAAAAAGCAUAAUUAGAAACUUUCAAUACAGAAAUAGUCCUAGCAAACCAUUUAAAAGUUGGUUGUUUGACAGGAGUUUCACAUCGGGCCCACCAGGGUACCAGUGUAGCCCUGAUUCUCCAACAGAGGAUUGAGCAUCA
B4: chr8:13019134:13019135:+_ENSMUSG00000031442_ENSMUST00000123811|mus_mus|motif|central (ssRNA)
RNA: GGGAGUUCUACAGUCCGACGAUCUGGCUGACAGGGGCCUCCUGUUUCCAGAGAUCUCGGAGCACCAUCCCCUCCCAAACGGAGCAAGCCCAAGCAAAAAUAAAAAUUAAAAAUAAAAAAAAACCAAAAAACUUAGAGAUUUGCCAACAGAGGAUUGAGCAUCA
B5: chr8:13019134:13019135:+_ENSMUSG00000031442_ENSMUST00000123811|mus_mus|FALSE|FALSE (ssRNA)
RNA: B4 RNA with G80U, G81A
B6: chr8:117868997:117868998:-_ENSG00000164754_ENST00000297338|hu_hu|motif|central (ssRNA)
RNA: GGGAGUUCUACAGUCCGACGAUCCACCCCUGCCUCAGAGAGGGCAGGGGGAUCAUCAAAGAUACCGCCAUCAUUAUUACGGAUAAGUUUGUCAUCUAAUAUUCCACCAUCAUUUCCUUCUCCAAAAUUAUCAUCCUUAUAUUGCAACAGAGGAUUGAGCAUCA
B7: chr11:93905761:93905762:+_ENSMUSG00000020859_ENSMUST00000103168|mus_mus|FALSE|FALSE (ssRNA)
RNA: GGGAGUUCUACAGUCCGACGAUCCGCUGGCACCCCGGUAGAAAUAGAAAAGUGCACAAGCAGCAAAACAGAGAGAGAUACUAAGAUCGCAGAAUUAAUGACCACCGCCCCGCCAACAAAGCCAAACACAAACAGCAGCAUGCACAACAGAGGAUUGAGCAUCA
B8: chr17:62500844:62500845:-_ENSG00000108654_ENST00000583239|hu_mus|motif|central (ssRNA)
RNA: GGGAGUUCUACAGUCCGACGAUCUUGAUAAAAAUUCUUCUCAAAUUUGGGCAGCUCAUCAAGAUUCCACUUCUUUUUAACGGGUUUCUCCCCAGGAUUUCCAAACUUCUUUCCAGAGAGGGGUCCUGUUCUACUCCCUCCAAACAACAGAGGAUUGAGCAUCA
B9: chr8:86519384:86519385:+_ENSMUSG00000005469_ENSMUST00000005606|mus_mus|FALSE|FALSE (ssRNA)
RNA: GGGAGUUCUACAGUCCGACGAUCUAAAUUAGAUGCAUGGAACUCUAGGGCCCUCUGGCUGUUCGAUCCAACCCUCCCACCCCCAACCGGAAAAAAAAUAGAAAGAAAAAGAAAAAAUGAAAGAGAACCCAAGGGGCACAAGCACAACAGAGGAUUGAGCAUCA
B10: chr1:225611761:225611762:-_ENSG00000143815_ENST00000272163|hu_mus|hu_hu_hu_mus_True|18_78 (ssRNA)
RNA: GGGAGUUCUACAGUCCGACGAUCCCAGGCCAUCGGCCUCUGACCACUUCACCCUCAGCAAAUUUCCUACUUGGCAUUUUCUAAAAUUAGUCUGGCCGCGCUCCGGCGGGAACUCCAGACGGCUCCCGACAGUCACCAGCAGCCCAACAGAGGAUUGAGCAUCA
B11: chr1:241675328:241675329:-_ENSG00000091483_ENST00000366560|hu_mus|FALSE|FALSE (ssRNA)
RNA: GGGAGUUCUACAGUCCGACGAUCGCUUUUGUUAACAUGAUCAUUGGGGUGCACAGGCUUCUUGCUGCCAAGUUCACCUCCUAACAUUUCAAUUGCUCUGUUGCUAAUGACUUCAUUUACAUUCAUGUUUGUCUGGGUUCCUGACAACAGAGGAUUGAGCAUCA
B12: chr17:45747064:45747065:+_ENSG00000108424_ENST00000290158|hu_hu|hu_hu_hu_mus_True|38_108 (ssRNA)
RNA: GGGAGUUCUACAGUCCGACGAUCGCCUACAGUCCAUGCUGUUGUGUCUCGAACAACUACACUGGGGUCUUUCAUUAGUUCUAUUAGGGUGGGCAUAGCCUGUAUAACUAAUGGUUUCAGUUGAUUAGGCUCUGGUCCUUCCAACAACAGAGGAUUGAGCAUCA
B13: chr18:10010020:10010021:-_ENSMUSG00000047879_ENSMUST00000092096|mus_hu|FALSE|FALSE (ssRNA)
RNA: GGGAGUUCUACAGUCCGACGAUCCUCGGCAAACUGUGGGAAAGCCAUGUGCAAAAACUGCAGUAGAAUAAUAGGUGGAAUACUGGAAGAAGUUUUAUCCAUGGAAUCAAACAAAUCUCUAAGGGCUGCAGUAAUAUACUGCGCCAACAGAGGAUUGAGCAUCA
B14: chr7:149068622:149068623:-_ENSMUSG00000025139_ENSMUST00000001950|mus_hu|mus_mus_mus_hu_False|68_98 (ssRNA)
RNA: GGGAGUUCUACAGUCCGACGAUCGUGAGGCCUCUGAGUGAGGUUCCUGGUCUGUCCUGGGUUAGAGCUGCUGGUAACACGGAACAUACCAUCUAGAACGUUCCAGUCCCGCCUGACACCUUCAUUCCCAAUGGAGAAGAAAUCCAACAGAGGAUUGAGCAUCA

Where a chain is given by its changes, count along the chain named. Whole data set: some 24,000 sequences, median “enrichment r” near 0.99, cut for the highest 2% near 3.7. This is one part of a sample in which the highest values are shown more often than they occur.

The assay addresses T1, UNK ZnF1-3 (human, UniProt Q9C0B0 31-174).
T1 sequence: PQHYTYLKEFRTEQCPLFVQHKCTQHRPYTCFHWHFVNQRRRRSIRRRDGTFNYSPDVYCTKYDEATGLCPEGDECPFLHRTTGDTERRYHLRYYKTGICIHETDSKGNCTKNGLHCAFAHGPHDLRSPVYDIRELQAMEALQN
Put plainly: nsRBNS (natural sequence RNA bind-n-seq); RBNS binding buffer (assumed for nsRBNS): 25 mM Tris pH 7.5, 150 mM KCl, 3 mM MgCl2, 0.01% Triton X-100, 500 ug/ml BSA, 20 U/ml SUPERase-In, 4 C; UNK is unkempt and MSI1 is Musashi-1; names of the RNAs are library labels; protein concentration not given here; high values mean tight binding.
B1 had a binding signal of 1.5 enrichment R.

B2: the binding signal was found to be 2.13 enrichment R.

The molecule B3 yielded a binding signal of 0.472 enrichment R.

B4 came in with a binding signal of 14.4 enrichment R.

In turn, B5 had a binding signal of 21.6 enrichment R.

B6 registered a binding signal of 1.12 enrichment R.

The molecule B7 displayed a binding signal of 2.57 enrichment R.

On to B8, for which the binding signal turned out to be 1.28 enrichment R.

Regarding B9, the binding signal amounted to 6.04 enrichment R.

In turn, B10 displayed a binding signal of 1.27 enrichment R.

For B11, the binding signal was determined as 0.274 enrichment R.

For the molecule B12, the binding signal worked out at 0.577 enrichment R.

Turning to B13, the binding signal was 1.59 enrichment R.

In the case of B14, the binding signal worked out at 0.742 enrichment R.
